Data: PubChem BioAssay (Tox21)
Results filed as inconclusive are left out. Calls of active or inactive are those of the source. Unless noted, calls come from the whole dose curve.

Key:
[1] = Nuclear factor erythroid 2-related factor 2/antioxidant responsive element (Nrf2/ARE) small molecule agonists: qHTS cell viability counter screen in human keratinocytes (AID 1919968; active = well fitted curve in the direction sought with a large enough effect in the repeat runs; an effect the other way counts as inactive or inconclusive; note: nearly all actives have a fitted effect of over 55% in size)
How it was run: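 Stably transfected HaCaT (KeratinoSens), 1,500/well. Test agents in DMSO were applied for 23 h, 37 C/5% CO2. CellTiter-Fluor was incubated 1 h before the fluorescence read.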

[2] = Nuclear factor erythroid 2-related factor 2/antioxidant responsive element (Nrf2/ARE) small molecule agonists: luciferase reporter gene qHTS assay in human keratinocytes (AID 1919969); note: nearly all actives have a fitted effect of over 35% in size; note: potency is the fitted concentration of half-maximal effect
[3] = biological target: Gonadotropin-releasing hormone receptor (Homo sapiens) (UniProt P30968); assay: Human gonadotropin-releasing hormone receptor (GnRHR) small molecule agonists, calcium flux assay in GnRHR-HEK293 cells (AID 1920063); note: nearly all actives have a fitted effect of over 35% in size
Gonadotropin-releasing hormone receptor (Homo sapiens), sequence (P30968 whole entry, looked up): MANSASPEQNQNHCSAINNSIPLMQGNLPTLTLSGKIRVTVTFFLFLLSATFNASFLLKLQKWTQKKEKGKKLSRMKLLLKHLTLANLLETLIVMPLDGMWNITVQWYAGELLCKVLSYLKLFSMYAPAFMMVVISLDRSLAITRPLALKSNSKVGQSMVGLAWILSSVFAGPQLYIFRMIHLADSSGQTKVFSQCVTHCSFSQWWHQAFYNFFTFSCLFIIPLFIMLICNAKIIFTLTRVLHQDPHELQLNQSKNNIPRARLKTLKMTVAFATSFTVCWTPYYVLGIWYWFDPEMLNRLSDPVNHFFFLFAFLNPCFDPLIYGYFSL
How it was run: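 Stable human GnRHR HEK293 line. 18 h plating, then calcium dye for 1 h at 37 C. Agonist-mode compound addition from DMSO stocks; fluorescence monitored 3 min.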

[4] = biological target: KiSS-1 receptor (Homo sapiens) (UniProt Q969F8); assay: Human kisspeptin (KISS1R) small molecule agonists, calcium flux assay in KISS1R-HEK293 cells (AID 1920064; active = well fitted curve in the direction sought with a large enough effect in the repeat runs; an effect the other way counts as inactive or inconclusive)
KiSS-1 receptor (Homo sapiens), sequence (Q969F8 whole entry, looked up): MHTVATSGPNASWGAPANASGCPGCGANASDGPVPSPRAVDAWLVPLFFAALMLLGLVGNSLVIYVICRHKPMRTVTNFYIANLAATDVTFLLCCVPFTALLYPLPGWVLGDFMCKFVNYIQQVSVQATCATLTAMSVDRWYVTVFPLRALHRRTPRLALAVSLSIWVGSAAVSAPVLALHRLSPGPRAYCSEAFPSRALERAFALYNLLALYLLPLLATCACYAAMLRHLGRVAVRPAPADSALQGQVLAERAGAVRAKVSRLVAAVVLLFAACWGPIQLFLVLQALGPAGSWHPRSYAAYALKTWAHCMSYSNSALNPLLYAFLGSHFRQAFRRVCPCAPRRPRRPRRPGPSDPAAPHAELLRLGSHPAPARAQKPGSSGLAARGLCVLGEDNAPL
How it was run: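 After overnight (18 h) culture at 37 C/5% CO2, human KISS1R-HEK293 cells received calcium dye for 1 h, then test compound; emission at 540 nm (excitation 480 nm) was tracked for 3 min.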

[5] = G protein-coupled receptor (GPCR) small molecule agonists, calcium flux assay: HEK293 wild type cell line counter screen (AID 1920065)
How it was run: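 Following 18 h incubation at 37 C/5% CO2, plates got calcium dye for 1 h; compounds, ATP or DMSO were then pinned in and fluorescence followed kinetically (480/540 nm).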

[6] = p53 small molecule agonists, cell-based qHTS assay with human liver microsomes: qHTS cell viability counter screen (AID 1963579); note: nearly all actives have a fitted effect of over 45% in size; note: potency is the fitted concentration of half-maximal effect
How it was run: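 Seed p53RE-bla cells at 4,000 per well; incubate 5 h at 37 C; add compound, human liver microsomes and NADPH; incubate 16 h at 37 C; add CellTiter-Glo; after 30 min at room temperature, read luminescence.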

[7] = p53 small molecule agonists, cell-based qHTS assay with rat liver microsomes: qHTS cell viability counter screen (AID 1963580); note: nearly all actives have a fitted effect of over 45% in size
How it was run: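 Cytotoxicity counter screen: intracellular ATP read by CellTiter-Glo luminescence in the p53 reporter wells. HCT-116 p53RE-bla cells were treated for 16 h at 37 C alongside rat liver microsomes and NADPH, each 0.5 mg/mL final.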

[8] = p53 small molecule agonists, cell-based qHTS assay: qHTS cell viability counter screen (AID 1963581); note: nearly all actives have a fitted effect of over 45% in size
How it was run: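 qHTS counter screen: 16 h compound exposure at 37 C of p53RE-bla HCT-116 cells (4,000 per well, seeded 5 h prior), cell viability by ATP luminescence.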

[9] = biological target: 5-hydroxytryptamine receptor 2A (Homo sapiens) (UniProt P28223); assay: 5-hydroxytryptamine receptor 2A (HTR2A) small molecule antagonists, cell-based qHTS assay (AID 1963586); note: nearly all actives have a fitted effect of over 45% in size
5-hydroxytryptamine receptor 2A (Homo sapiens), sequence (P28223 whole entry, looked up): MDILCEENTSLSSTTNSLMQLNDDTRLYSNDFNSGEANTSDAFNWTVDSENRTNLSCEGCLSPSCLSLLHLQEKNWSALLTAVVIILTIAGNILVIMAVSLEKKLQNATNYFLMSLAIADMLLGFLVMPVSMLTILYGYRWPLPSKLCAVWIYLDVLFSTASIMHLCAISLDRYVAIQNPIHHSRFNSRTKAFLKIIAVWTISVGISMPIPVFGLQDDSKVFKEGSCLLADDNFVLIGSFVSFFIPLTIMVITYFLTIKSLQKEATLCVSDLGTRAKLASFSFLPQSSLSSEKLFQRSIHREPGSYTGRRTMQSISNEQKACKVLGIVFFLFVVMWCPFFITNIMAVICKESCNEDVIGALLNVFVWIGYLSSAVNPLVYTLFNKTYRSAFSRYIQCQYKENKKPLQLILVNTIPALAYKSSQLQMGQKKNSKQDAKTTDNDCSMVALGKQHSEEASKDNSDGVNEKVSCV
How it was run: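 CHO cells stably expressing human HTR2A were plated for 18 h at 37 C, then loaded with calcium dye for 1 h. Compounds were preincubated 5 min at room temperature before DOI (4 nM solution) was added. Kinetic fluorescence was read for 3 min.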

[10] = biological target: 5-hydroxytryptamine receptor 2A (Homo sapiens) (UniProt P28223); assay: 5-hydroxytryptamine receptor 2A (HTR2A) small molecule agonists, cell-based qHTS assay (AID 1963587); note: nearly all actives have a fitted effect of over 30% in size
How it was run: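 Kinetic calcium-flux fluorescence (2 min, 1 sec intervals) after compound addition in agonist mode. HTR2A-CHO cells were cultured 18 h, then dye-loaded 1 h at 37 C.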

[11] = biological target: Muscarinic acetylcholine receptor M1 (Homo sapiens) (UniProt P11229); assay: Cholinergic receptor muscarinic 1 (CHRM1) small molecule antagonists, cell-based qHTS assay (AID 1963588); note: nearly all actives have a fitted effect of over 40% in size
Muscarinic acetylcholine receptor M1 (Homo sapiens), sequence (P11229 whole entry, looked up): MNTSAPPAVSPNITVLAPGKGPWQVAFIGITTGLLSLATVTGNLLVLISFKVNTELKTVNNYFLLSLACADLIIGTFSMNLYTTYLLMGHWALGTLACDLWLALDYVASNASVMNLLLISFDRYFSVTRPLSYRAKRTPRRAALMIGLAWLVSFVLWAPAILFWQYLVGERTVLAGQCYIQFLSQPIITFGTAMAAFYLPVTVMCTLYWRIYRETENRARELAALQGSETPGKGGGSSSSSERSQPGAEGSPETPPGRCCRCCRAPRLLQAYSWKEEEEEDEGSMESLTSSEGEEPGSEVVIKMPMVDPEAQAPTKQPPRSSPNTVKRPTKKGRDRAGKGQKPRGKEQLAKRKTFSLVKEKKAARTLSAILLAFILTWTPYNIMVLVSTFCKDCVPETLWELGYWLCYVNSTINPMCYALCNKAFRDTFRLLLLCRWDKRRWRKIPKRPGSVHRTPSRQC
How it was run: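 Compounds were tested at 15 concentrations in three independent runs. Dye-loaded CHRM1-CHO cells were exposed 5 min at room temperature before stimulation by acetylcholine added at 50nM. Intracellular calcium was read kinetically on FDSS for 3 min.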

[12] = biological target: Muscarinic acetylcholine receptor M1 (Homo sapiens) (UniProt P11229); assay: Cholinergic receptor muscarinic 1 (CHRM1) small molecule agonists, cell-based qHTS assay (AID 1963589); note: nearly all actives have a fitted effect of over 35% in size
How it was run: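 Kinetic fluorescence (1 s intervals) of calcium-sensitive dye in human M1 CHO cells after compound addition; cells pre-incubated 18 h at 37 C/5% CO2 and dye-loaded 1 h.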

[13] = cAMP Responsive Elements (CRE) small molecule antagonists, cell-based qHTS assay (AID 1963591; active = well fitted inhibition curve with a large enough effect in the signal ratio in the repeat runs, not every such curve was filed as active; the % refers to the signal ratio)
How it was run: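 Reporter line CRE-bla HEK 293T in dialyzed-FBS DMEM; cells preincubated 18 h, treated 3 h with compound plus NKH477 (0.25 uM final); LiveBLAzer FRET, 2 h RT.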

[14] = biological target: D(2) dopamine receptor (Homo sapiens) (UniProt P14416); assay: Dopamine D2 receptor (DRD2) small molecule agonists, cell-based qHTS assay (AID 1963594); note: nearly all actives have a fitted effect of over 35% in size
D(2) dopamine receptor (Homo sapiens), sequence (P14416 whole entry, looked up): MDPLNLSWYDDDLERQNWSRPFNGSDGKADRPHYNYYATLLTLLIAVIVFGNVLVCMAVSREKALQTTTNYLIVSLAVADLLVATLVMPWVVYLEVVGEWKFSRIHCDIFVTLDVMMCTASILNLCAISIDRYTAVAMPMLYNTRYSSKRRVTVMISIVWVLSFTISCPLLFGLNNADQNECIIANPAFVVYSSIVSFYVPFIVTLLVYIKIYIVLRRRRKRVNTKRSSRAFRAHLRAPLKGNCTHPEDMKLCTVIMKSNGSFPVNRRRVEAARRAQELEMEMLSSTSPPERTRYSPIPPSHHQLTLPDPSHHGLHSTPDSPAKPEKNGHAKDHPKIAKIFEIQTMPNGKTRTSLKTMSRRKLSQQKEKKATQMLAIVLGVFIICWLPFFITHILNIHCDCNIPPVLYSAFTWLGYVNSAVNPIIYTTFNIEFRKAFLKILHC
How it was run: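 cAMP accumulation in DRD2-HEK293 cells measured by HTRF after 1 h detection; compounds added 10 min before NKH477 (200nM […]) forskolin-analogue stimulation, 30 min at room temperature, with Ro20-1724 present at 0.1 mM final.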

[15] = cAMP Responsive Elements (CRE) small molecule agonists, cell-based qHTS assay (AID 1963590)
How it was run: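 Test agents in DMSO were incubated 3 h at 37 C/5% CO2 with CRE-bla HEK 293T cells seeded 18 h earlier; LiveBLAzer B/G FRET substrate was added and read after 2 h at room temperature.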

[16] = biological target: Beta-2 adrenergic receptor (Homo sapiens) (UniProt P07550); assay: Adrenergic beta2 receptor (ADRB2) small molecule antagonists, cell-based qHTS assay (AID 1963592); note: series mostly up to about 92 µM; nearly all actives have a fitted effect of over 50% in size
Beta-2 adrenergic receptor (Homo sapiens), sequence (P07550 whole entry, looked up): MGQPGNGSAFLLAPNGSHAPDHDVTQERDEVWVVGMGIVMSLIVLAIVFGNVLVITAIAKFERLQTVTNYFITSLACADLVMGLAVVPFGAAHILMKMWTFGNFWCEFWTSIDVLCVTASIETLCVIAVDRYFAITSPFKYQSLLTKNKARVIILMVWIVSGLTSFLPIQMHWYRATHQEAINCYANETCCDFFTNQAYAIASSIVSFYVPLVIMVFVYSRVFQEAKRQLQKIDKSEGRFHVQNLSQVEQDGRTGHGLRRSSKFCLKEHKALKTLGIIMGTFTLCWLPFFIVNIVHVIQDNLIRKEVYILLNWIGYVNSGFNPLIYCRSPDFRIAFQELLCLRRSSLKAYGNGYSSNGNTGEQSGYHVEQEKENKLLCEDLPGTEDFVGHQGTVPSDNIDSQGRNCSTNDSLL
How it was run: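 Assay format: CHO-ADRB2 cells, 18-20hr seeding at 37C/5% CO2, then compound plus 1nM isoproterenol agonist mix for 0.5hr RT. Homogeneous time-resolved fluorescence cAMP detection after 1hr, expressed as 665/615 nm ratio.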

[17] = biological target: D(2) dopamine receptor (Homo sapiens) (UniProt P14416); assay: Dopamine D2 receptor (DRD2) small molecule antagonists, cell-based qHTS assay (AID 1963595; active = well fitted inhibition curve with a large enough effect in the signal ratio in the repeat runs, with a control signal flat; the % refers to the signal ratio)
How it was run: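 Readout: HTRF cAMP, cAMP-d2 competing with cellular cAMP for anti-cAMP cryptate, read after 1 h. Cells: DRD2-HEK293. Conditions: 0.1 mM Ro20-1724, 12 nM quinpirole, 200 nM NKH477, 30 min RT.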

[18] = biological target: Beta-2 adrenergic receptor (Homo sapiens) (UniProt P07550); assay: Adrenergic beta2 receptor (ADRB2) small molecule agonists, cell-based qHTS assay (AID 1963593);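 note: CHO cells stably overexpressing human ADRB2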
How it was run: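 CHO cells stably over-expressing ADRB2 were plated overnight at 37C, then dosed with compounds plus a stimulation mix containing 100uM IBMX and 25uM Ro-20-1724 for 0.5hr at room temperature. cAMP was measured by HTRF competition, 1hr.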
% is set by controls: 0 for no effect and ±100 for the full control effect.

COP(=S)(NC(C)C)Oc1ccc(C)cc1[N+](=O)[O-] (stereo not drawn)
inactive: Potency [1] | Potency [2] | Potency [3] | Potency [4] | Potency [5] | Potency [6] | Potency [7] | Potency [8] | Potency [9] | Potency [10] | Potency [11] | Potency [12] | Potency [13] | Potency [14]

O=C(O)c1cccc(Cl)c1
inactive: Potency [1] | Potency [2] | Potency [3] | Potency [4] | Potency [5] | Potency [6] | Potency [7] | Potency [8] | Potency [9] | Potency [10] | Potency [12] | Potency [15] | Potency [13] | Potency [16] | Potency [17]

CC(Oc1cc(Cl)c(Cl)cc1Cl)C(=O)O (stereo not drawn)
inactive: Potency [1] | Potency [2] | Potency [3] | Potency [4] | Potency [5] | Potency [6] | Potency [7] | Potency [8] | Potency [9] | Potency [10] | Potency [12] | Potency [16] | Potency [14] | Potency [17]

Brc1cccc(-c2ccccc2)c1
inactive: Potency [1] | Potency [2] | Potency [3] | Potency [4] | Potency [5] | Potency [6] | Potency [7] | Potency [8] | Potency [9] | Potency [11] | Potency [12] | Potency [15] | Potency [13] | Potency [16] | Potency [18] | Potency [14] | Potency [17]

Cc1ccccc1CO[C@@H]1C[C@@]2(C(C)C)CC[C@]1(C)O2
inactive: Potency [1] | Potency [2] | Potency [3] | Potency [4] | Potency [5] | Potency [6] | Potency [7] | Potency [8] | Potency [9] | Potency [10] | Potency [11] | Potency [12] | Potency [16] | Potency [18] | Potency [14] | Potency [17]

BrCCCBr
inactive: Potency [1] | Potency [2] | Potency [3] | Potency [4] | Potency [5] | Potency [6] | Potency [7] | Potency [8] | Potency [9] | Potency [10] | Potency [11] | Potency [12] | Potency [13] | Potency [16] | Potency [18] | Potency [14]

CC(C)[C@]12CC(=O)[C@H](C)[C@H]1C2
inactive: Potency [1] | Potency [2] | Potency [3] | Potency [4] | Potency [5] | Potency [6] | Potency [7] | Potency [8] | Potency [9] | Potency [10] | Potency [11] | Potency [12] | Potency [15] | Potency [18] | Potency [14]

NCC(CC(=O)O)c1ccc(Cl)cc1 (stereo not drawn)
inactive: activity change, negative = cytotoxicity [1] 20.7% [at 0.349 µM] | activity, positive = activation [2] 2.43% [at 0.349 µM] | activity change [3] -1.11% [at 0.217 µM, stronger effect = higher value] | activation [4] -1.08% [at 0.29 µM] | activation [5] 0.685% [at 0.217 µM] | activity change, negative = cytotoxicity [6] -3.85% [at 0.249 µM] | activity change, negative = cytotoxicity [7] 5.91% [at 0.249 µM] | activity change, negative = cytotoxicity [8] -8.51% [at 0.249 µM] | activity change, negative = inhibition [13] -4.66% [at 0.349 µM] | activity change, negative = inhibition [16] 2.66% [at 0.349 µM] | activation [18] 10.6% [at 0.349 µM] | activation [14] 0.37% [at 0.349 µM] | activity change, negative = inhibition [17] 1.84% [at 0.348 µM]

CCCN
inactive: Potency [1] | Potency [2] | Potency [3] | Potency [4] | Potency [5] | Potency [6] | Potency [7] | Potency [8] | Potency [9] | Potency [10] | Potency [11] | Potency [15] | Potency [16] | Potency [18] | Potency [14] | Potency [17]

CNC(=O)O/N=C(\C)C(C)S(C)(=O)=O (stereo not drawn)
inactive: Potency [1] | Potency [3] | Potency [4] | Potency [5] | Potency [7] | Potency [8] | Potency [9] | Potency [10] | Potency [11] | Potency [15] | Potency [13] | Potency [16] | Potency [18] | Potency [14] | Potency [17]
active: Potency [2] 708 µM | Potency [6] 316 µM
